Most compounds without a hit are left out; they make up all but 8.7% or so of the library.
BAZ2B block: qHTS Assay for Inhibitors of BAZ2B; Potency, µM (series often up to 114 µM), without a hit: at the top dose activity change, negative = inhibition, hits mostly inhibitors; hit rate 4.4% among 360,000; AlphaScreen BAZ2B-H3K14Ac peptide displacement; Bromodomain adjacent to zinc finger domain protein 2B (Homo sapiens), Q9UIF8; also: % is scaled to controls: 0 for no effect and ±100 for the full control effect; nearly all actives have a fitted effect of over 60% in size
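AlphaScreen displacement: compounds (up to 110uM) incubated 30 min at room temperature with a preformed 50 nM BAZ2B/50 nM biotinylated H3K14Ac peptide complex in PBS pH 7.4 with Tween-20. Donor and acceptor beads at 10 ug/mL final added, 20 min light-protected before reading.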
Sfp PPTase inh: qHTS Assay for Inhibitors of Bacillus subtilis Sfp phosphopantetheinyl transferase (PPTase). 4'-phosphopantetheinyl transferase ffp (Bacillus subtilis), Q9F4F7. Biochemical Sfp PPTase activity, qHTS. Potency, µM, for the others: largest response in the series, negative = inhibition, actives largely listed as inhibitors. hit rate 3.5% among 310,000;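 also: the enzyme is Sfp with the accession as filed and its product quenches rhodamine fluorescence; 0% = enzyme reaction without inhibitor and -100% = no enzyme wells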
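After 15 min at room temperature with compound, 15 nM Sfp received 5 uM rhodamine-CoA plus 12.5 uM BHQ-2-ybbR (50 mM Hepes pH 7.6, 10 mM MgCl2). Rate came from the fluorescence difference over 30 min, ex 525/em 598 nm.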
12-LOX inh: Primary qHTS assay for inhibitors of human arachidonate 12S-lipoxygenase (ALOX12): Round 2; Polyunsaturated fatty acid lipoxygenase ALOX12 (Homo sapiens), P18054; purified 12hLO, xylenol orange hydroperoxide absorbance; Potency, µM (titrated, usually from 108 µM), for the others: top-dose activity change, negative = inhibition, actives largely listed as inhibitors; hit rate 1.1% among 580,000; also: % is scaled to controls: 0 for no effect and ±100 for the full control effect
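Purified human 12hLO (150 nM final) in 25 mM Hepes, 0.01% Triton X-100, pH 7.0 was preincubated 15 min at room temperature with compound. Then 40 uM arachidonic acid was added, 30 min. Hydroperoxide was read by Fe-XO absorbance ratio 573/405 nm.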
JMJD2A Tudor: qHTS Assay for Inhibitors of JMJD2A-Tudor Domain; Lysine-specific demethylase 4A (Homo sapiens), O75164; AlphaScreen JMJD2A-Tudor / H3K4me3 peptide binding; Potency, µM (series often up to 114 µM), for the others: at the top dose activity change, negative = inhibition, usual class: inhibitors; hit rate 4.4% among 390,000; AID 504339, 2011; also: % is scaled to controls: 0 for no effect and ±100 for the full control effect; nearly all actives have a fitted effect of over 50% in size
HP1b binding inh: HTS for Inhibitors of HP1-beta Chromodomain Interactions with Methylated Histone Tails. Chromobox protein homolog 1 (Homo sapiens), P83916. AlphaScreen HP1-beta / biotin-H3K9me3 peptide binding. Potency, µM (titrated, usually from 114 µM), inactives show at the highest dose activity change, negative = inhibition, actives largely listed as inhibitors. hit rate 0.56% among 390,000. AID 540317, 2011; also: nearly all actives have a fitted effect of over 70% in size
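HP1-beta protein (50 nM final) preincubated 30 min at room temperature with biotinylated H3(1-18)K9me3 peptide (50 nM) in PBS pH 7.4, 0.01% Tween-20, then compound added for 30 min. AlphaScreen streptavidin donor/nickel chelate acceptor beads (10 ug/mL final), 30 min dark, luminescence read.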
G9a block: qHTS Assay for Inhibitors of Histone Lysine Methyltransferase G9a | Histone-lysine N-methyltransferase EHMT2 (Homo sapiens), Q96KQ7 | hit rate 8.8% among 350,000 | Potency, µM (titrated, usually from 102 µM), for inactives: at the highest dose activity, negative = inhibition, hits mostly inhibitors | G9a H3K9 monomethylation, AlphaScreen, 2 h; also: % is scaled to controls: 0 for no effect and ±100 for the full control effect; nearly all actives have a fitted effect of over 75% in size
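Enzyme 20 nM + cpd, 15 min RT; add b-H3K9 pep 500 nM / SAM 20 uM; 2 h RT; anti-H3K9me1 Ab 0.5 ug/mL + SA donor / anti-rabbit acceptor beads 20 ug/mL each, 10 min; AlphaScreen read.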
* marks the source's active call; other numbers are inactive results; ? = inconclusive; nt = no result shown; ! = not confirmed by another sample; [ ] = another dose, or the depositor's remark. Calls follow the shape of the dose curve; as a rule, active = well fitted curve in the direction sought with a large enough effect; inconclusive = small, poorly fitted or top-dose-only effect, or another doubt; inactive = no such curve, though single readings can be large; an effect the other way counts as inactive or inconclusive. Potency is read from the fitted curve at half-maximal effect.

SMILES	BAZ2B block	Sfp PPTase inh	12-LOX inh	JMJD2A Tudor	HP1b binding inh	G9a block
O=C(c1ccccn1)N1CCC(n2cc(-c3nc(-c4ccccc4)no3)nn2)CC1	nt	nt	-4%	nt	nt	nt
Cc1cccc(/C=N/NC(=O)c2c(-c3ccccc3)noc2C)c1O	25µM*	31%	?	?	42%	nt
CN(C(=O)c1ccc(F)cc1)C1CCCc2ccccc21 (stereo unspecified)	nt	nt	19%[176 µM]	nt	nt	nt
CC/C(=N\NC(=S)Nc1cccc(C)c1)c1ccccc1	?	-3%	?	50µM*	?	?
CCOc1cccc(C2C(C(=O)c3ccc(C)o3)=C(O)C(=O)N2CCCn2ccnc2)c1 (stereo unspecified)	?	nt	-6%	?	-5%	0%[0.501 µM]
CCc1cccc(NC(=O)CCSCCC(=O)Nc2cccc(CC)c2)c1	-22%	21%	-5%	-6%	33%	50µM*
COc1ccc(NC(=O)CSc2ccc(-c3cccnc3)nn2)cc1	-1%	6%	0%	-10%	11%	nt
CCN(c1ccc(OC)cc1)S(=O)(=O)c1nnc(NC(=O)c2ccccc2C)s1	-14%	nt	-13%	-14%	18%	-41%[59 µM]
CCCOC(=O)C1=C(C)N(C)C(=O)NC1c1cc2c(cc1[N+](=O)[O-])OCO2 (stereo unspecified)	?	14µM*	?	?	-1%	10µM*
Cc1ccc(C(=O)NCC(=O)OCC(=O)Nc2cc(S(=O)(=O)N3CCOCC3)ccc2C)cc1	10%	nt	-6%	-12%	46%	?
COc1ccc(-c2cc3c(=O)n(CCNC(=O)c4ccsc4)ccn3n2)cc1	nt	nt	44%	nt	nt	nt
Cc1nc(NC(=O)c2ccco2)sc1-c1csc(Nc2ccc(Cl)cc2Cl)n1	-31%	-4%	?	?	0%	?
CCC(Oc1ccccc1)C(=O)NC1CCCCCC1 (stereo unspecified)	7%	9%	-8%	-5%	61%	4%
Cc1cccc(N2CCC(N=CN(C)C)=N2)c1	-24%	?	45µM*	?	6%	4µM*
Cc1ccc(S(=O)(=O)Nc2ccc3c(c2)CN(CCc2ccc(F)cc2)C(=O)C(C)O3)cc1F (stereo unspecified)	nt	nt	28µM*	nt	nt	nt
O=C(NCc1nnc2ccc(-c3ccc(Cl)cc3)nn12)c1cc(F)ccc1Cl	nt	nt	12%	nt	nt	nt
OC1CCN(Cc2ccc3ccccc3c2)CC1	?	7%	?	3.5µM*	?	11µM*
O=S(CCCOc1ccc(F)cc1)Cc1cccc(F)c1 (stereo unspecified)	nt	nt	-49%	nt	nt	nt
COc1cccc(CN2CCOC3CCN([S+](=O)([O-])c4ccccc4C)CC3C2=O)c1 (stereo unspecified)	nt	nt	7%	nt	nt	nt
Nc1nn(Cc2ccc(Cl)cc2Cl)cc1Cl	nt	nt	-22%	nt	nt	nt
O=C1C2CCCCC2C(=O)N1c1ccc(NC2CCN(Cc3ccccc3)CC2)c([N+](=O)[O-])c1 (stereo unspecified)	40µM*	-9%	-2%	45µM*	?	?
N#Cc1ccccc1CN1CCC2(CC1)CC(O)CCO2 (stereo unspecified)	nt	nt	45%	nt	nt	nt
Clc1cccc(Cc2c(-c3ccco3)nc3ccc(Br)cn23)c1	nt	nt	11µM*	nt	nt	nt
CN(C(=O)c1cccc(N2C(=O)C3CC=CCC3C2=O)c1)C1CCCCC1 (stereo unspecified)	-10%	-11%	0%	-19%	13%	50µM*
COC(=O)c1ccc(COc2ccc(/C=N/Nc3cccc(C(=O)O)c3)cc2)cc1	?	5%	?	56µM*	?	8.9µM*
SMILES	BAZ2B block	Sfp PPTase inh	12-LOX inh	JMJD2A Tudor	HP1b binding inh	G9a block
O=C1C(=O)N(Cc2cccnc2)C(c2cccc(Br)c2)/C1=C(/O)c1ccc2c(c1)OCO2 (stereo unspecified)	14%	-18%	?	?	19%	?
CCc1ccc(C(=O)NCc2ccc(N3CCN(C)CC3)nc2)s1	nt	nt	5%	nt	nt	nt
O=C1CCN(C(=O)CC2CCCC2)CCCC(c2nc(-c3cccnc3)no2)CCN1 (stereo unspecified)	nt	nt	33%	nt	nt	nt
O=C(NNC(=S)Nc1ccc(Br)cc1)c1ccc(N2CCOCC2)c([N+](=O)[O-])c1	-26%	-1%	?	?	?	11µM*
CCOc1ccc(-c2nc(CNC(=O)Nc3ccc(Cl)cc3)c(C)o2)cc1	nt	nt	-26%	nt	nt	nt
O=C(NCc1cc2n(n1)CCNC2)c1cc2c(s1)CCCCC2	nt	nt	0%	nt	nt	nt
Cc1cc(C(=O)N2CCCC3(CCNCC3)CC2)c2cnn(C(C)C)c2n1	nt	nt	20µM*	nt	nt	nt
Cc1cc(C2=NNC(=Nc3ccccc3)SC2)c(C)n1CC1CCCO1 (stereo unspecified)	nt	nt	-21%	nt	nt	nt
Cc1cc(/C=C2\NC(=O)NC2=O)c(C)n1-c1cccnc1	?	12%	0%	-14%	-5%	?
Oc1c(/C=N/c2ccccn2)sc2ccccc12	40µM*	-16%	?	?	-21%	8.9µM*
CCc1nnc(NC(=O)CN2CCN(C3CCCCC3)CC2)s1	?	89µM*	5%	7.1µM*	-19%	10µM*
Cc1ccc2c(Cl)cc(Cl)c(OCC(=O)NCc3ccco3)c2n1	40µM*	?	nt	nt	nt	9%[12.7 µM]
Oc1c(Cl)cc(CN2CCOCC2)c2cccnc12	7.9µM*	nt	?	11µM*	-26%	-1%[2.33 µM]
O=C(CCN=C1NS(=O)(=O)c2ccccc21)N(Cc1ccccc1F)C1CC1	nt	nt	11%	nt	nt	nt
Cc1ccccc1OCC(=O)NNC(=S)NC(=O)c1ccccc1[N+](=O)[O-]	1%	22%	2%	5%	-5%	-11%[59 µM]
CCOC(=O)c1c[nH]c2c(C)ccc(Cl)c2c1=O	-18%	9%	1%	28µM*	6%	6%
CCC(=O)Nc1c2c(nn1-c1ccc(C)cc1C)CSC2	-3%	?	-2%	-13%	23%	50µM*
